# Shown are actives, neighbours in structure and some others; about 2.7% of the full set was active somewhere.
# rTrxR1 inhibitor – rat TrxR1 inhibition; O89049; recombinant rTrxR1, NADPH fluorescence consumption, selenite substrate; Potency, µM (titrated, usually from 114 µM), without a hit: at the highest dose activity change, negative = inhibition, hits mostly inhibitors; actives 1% (n = 390,000); AID 588453; further: potency means the concentration at half of the fitted maximal effect; on the % scale 0 is the no-effect control and ±100 the full control effect; nearly all actives have a fitted effect of over 65% in size
#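 Rat TrxR1 (90 nM in the dispensed reagent) was pre-reduced with 400 uM NADPH for 5 min at room temperature, then incubated with compound for 15 min. After 400 uM selenite was added, NADPH fluorescence (Ex 340/Em 450 nm) was followed for 8 min.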
# mIDH1 inhibitor – inhibitors of human mutant IDH1 R132H. O75874. IDH1-R132H enzyme, NADPH consumption, diaphorase/resazurin fluorescence. Potency, µM (top dose mostly 76.6 µM), inactives show at the highest dose activity change, negative = inhibition, actives largely listed as inhibitors. actives 0.093% (n = 390,000). AID 602179; further: potency means the concentration at half of the fitted maximal effect; on the % scale 0 is the no-effect control and ±100 the full control effect; nearly all actives have a fitted effect of over 65% in size
#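 IDH1-R132H (0.5 ug/mL dispensed) in pH 7.5 Tris buffer was preincubated 30 min with compound, then given a substrate mix of 0.016 mM NADPH and 2 mM alpha-KG for 80 min at room temperature; remaining NADPH was read by diaphorase/resazurin fluorescence.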
# GLP1R inv ag – inverse agonists of human GLP-1 receptor. P43220. HEK293 GLP-1R CRE-luciferase, luminescence, 24 h; GLP-1R form is constitutively active. Potency, µM (doses to about 38.3 µM), without a hit: at the top dose activity change, negative = inhibition, most hits filed as inhibitors. actives 1.6% (n = 410,000); further: potency means the concentration at half of the fitted maximal effect; on the % scale 0 is the no-effect control and ±100 the full control effect; nearly all actives have a fitted effect of over 55% in size
# Target sequence (P43220 whole entry, looked up): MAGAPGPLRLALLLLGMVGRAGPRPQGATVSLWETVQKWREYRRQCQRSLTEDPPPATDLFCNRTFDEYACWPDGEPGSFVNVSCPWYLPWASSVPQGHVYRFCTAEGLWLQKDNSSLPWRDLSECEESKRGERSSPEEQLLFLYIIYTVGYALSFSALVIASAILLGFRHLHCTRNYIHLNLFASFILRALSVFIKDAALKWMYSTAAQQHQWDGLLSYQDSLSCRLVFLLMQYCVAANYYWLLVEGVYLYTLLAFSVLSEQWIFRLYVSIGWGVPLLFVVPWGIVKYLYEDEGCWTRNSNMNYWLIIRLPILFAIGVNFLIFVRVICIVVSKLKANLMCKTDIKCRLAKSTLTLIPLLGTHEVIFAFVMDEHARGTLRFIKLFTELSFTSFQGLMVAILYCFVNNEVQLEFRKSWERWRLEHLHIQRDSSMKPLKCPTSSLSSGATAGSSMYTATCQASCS
#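 GLP-1R inverse agonism mode: basal reporter luminescence in engineered HEK293 cells measured after one day of compound exposure at 37 deg C, with a 12 min room-temperature detection step.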
# TrxR1 substrate – is turned over as a substrate by rat TrxR1 | Potency, µM (highest dose often 114 µM), without a hit: at the highest dose activity change, negative = substrate turnover | AID 588456 | purified TrxR1 substrate turnover, NADPH consumption readout | actives 0.01% (n = 390,000) | O89049; further: potency means the concentration at half of the fitted maximal effect; on the % scale 0 is the no-effect control and ±100 the full control effect; nearly all actives have a fitted effect of over 50% in size
#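 Rat TrxR1, dispensed at 90 nM, was prereduced with 400 uM NADPH (final) for 5 min at ~22 deg C, then incubated with compound 15 min before 400 uM selenite. A first-read NADPH fluorescence drop versus no-compound background flagged substrates.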
# GLP1R cytotox – cytotoxicity in counter-screen for GLP-1R inverse agonists; HEK293 cAMP-luciferase reporter cells, luminescence, 24 h; Potency, µM (titrated, usually from 38.3 µM), for inactives: at the top dose activity change, negative = inhibition, hits mostly inhibitors; actives 0.13% (n = 410,000);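 further: loss of luciferase light is scored as toxicity; potency means the concentration at half of the fitted maximal effect; on the % scale 0 is the no-effect control and ±100 the full control effect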
#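 Cells in DMEM/10% Nu serum/1% pen-strep, 1536-well format. Pre-incubated 12 h, dosed with 23 nL compound, incubated a further 24 h. Luciferase detection, 12 min at room temp, luminescence.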
# GLP1R ag – agonists of human GLP-1 receptor; HEK293 GLP-1R CRE-luciferase, luminescence, 4-6 h; cells express a hypersensitive GLP-1R form; actives 0.007% (n = 380,000); P43220; Potency, µM (titrated, usually from 45.6 µM), inactives show at the top dose activation, hits mostly activators; further: potency means the concentration at half of the fitted maximal effect; % of control where 0% means no effect
# IDH1 autofl – interferes with resorufin fluorescence in IDH1 counter-screen; shares compounds with mIDH1 inhibitor; Resorufin detection reagent fluorescence interference, cell-free; inhibition of signal, % at 51.2 µM; 750 tested, under 10 active;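 further: 0% = wells with normal resorufin and full inhibition = wells lacking resorufin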
# IDH1 WT – inhibits human wild-type IDH1, mutant selectivity check | WT IDH1 enzyme, NADPH diaphorase/resazurin fluorescence | actives 9% (n = 750) | shares compounds with mIDH1 inhibitor | Potency, µM (top dose mostly 115 µM), inactives show at the top dose activity change, negative = inhibition, actives largely listed as inhibitors | AID 623995;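 further: potency means the concentration at half of the fitted maximal effect; 0% = full WT IDH1 enzyme control and full inhibition = no enzyme wells; nearly all actives have a fitted effect of over 55% in size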
# IDH1 R132H conf – confirmation of human mutant IDH1 inhibitors; IDH1 R132H enzyme, NADPH diaphorase/resazurin fluorescence; Potency, µM (top dose mostly 76.6 µM), without a hit: at the highest dose activity change, negative = inhibition, hits mostly inhibitors; AID 624002; shares compounds with mIDH1 inhibitor; actives 83% (n = 750); further: potency means the concentration at half of the fitted maximal effect; nearly all actives have a fitted effect of over 50% in size
# Active calls of the source: *; ? = inconclusive; / = no result given; [ ] = another dose, or the depositor's remark. The call rests on the fitted dose curve; in most records, active means well fitted curve in the direction sought with a large enough effect; inconclusive means small, poorly fitted or top-dose-only effect, or another doubt; inactive means no such curve, though single readings can be large; an effect the other way counts as inactive or inconclusive.
SMILES,rTrxR1 inhibitor,mIDH1 inhibitor,GLP1R inv ag,TrxR1 substrate,GLP1R cytotox,GLP1R ag,IDH1 autofl,IDH1 WT,IDH1 R132H conf
Brc1ccc(-c2csc(NNC3=NCCCCC3)n2)cc1,10%,26µM*,6%,-6%,-13%,0%,2,38%,?
O=C(CCCC(=O)N(c1ccc2c(c1)OCCO2)C(C(=O)NC1CCCCC1)c1ccc(F)cc1)Nc1ccccn1 (stereo unspecified),3%,9.3µM*,-27%,4%,-9%,3%,-8,2%,13µM*
O=C1c2[nH]nc(-c3ccccc3O)c2C(c2cccc(OCc3ccccc3)c2)N1CCCO (stereo unspecified),6%,45µM*,?,-2%,-24%,/,-11,?,40µM*
COc1ccc(-n2c(-c3ccc(Cl)cc3Cl)n[nH]c2=S)c(OC)c1,-21%,46µM*,?,-1%,-10%,9%,-8,2%,-8%
Cc1cc(C)cc(N(C(=O)Cc2cccs2)C(C(=O)NC2CCCC2)c2ccc(C)o2)c1 (stereo unspecified),6%,7.4µM*,2%,-3%[57.1 µM],-15%,2%,-8,10%,4µM*
CCC(c1nnnn1CCc1ccccc1)N(Cc1ccco1)Cc1cc2cc(C)cc(C)c2[nH]c1=O (stereo unspecified),26%[57.1 µM],6%,?,12%[57.1 µM],-13%,-1%,/,/,/
CCOc1ccccc1N(C)C(=O)NCc1noc2ccccc12,12%,5%,1%,5%,-4%,/,/,/,/
Cc1cc(C(C)(C)C)oc1C(=O)NCCCNC(=O)c1oc(C(C)(C)C)cc1C,-3%[57.1 µM],?,?,2%[57.1 µM],-5%,-4%,-3,?,11µM*
O=C(c1ccc2c(=O)n(CC3CCCO3)c(=S)[nH]c2c1)N1CCN(C(=O)c2ccco2)CC1 (stereo unspecified),?,/,/,4%,/,/,/,/,/
O=C(c1ccccc1)N(Cc1nc2ccccc2c(=O)[nH]1)C1CCCCC1,18%,0%,?,-1%,-12%,16%,/,/,/
Cc1ccc2c(c1)N(C(=O)N1CCC(C(=O)NCc3cccc(Br)c3)CC1)CCO2,3%,-17%,?,-5%,-9%,/,/,/,/
Cn1ncc2c(Nc3cccc(Cl)c3)nc(Nc3cccc(Cl)c3)nc21,4%[57.1 µM],?,11µM*,11%[57.1 µM],-29%,6%,-19,?,5.6µM*
Cc1ccc(-c2noc(C(C)NC(=O)c3ccco3)n2)cc1 (stereo unspecified),27%,12%,-25%,0%,-5%,/,/,/,/
COc1cc(C2c3c(-c4cc(Cl)c(C)cc4O)n[nH]c3C(=O)N2Cc2cccnc2)ccc1O (stereo unspecified),2%,?,141%,-2%,17%,2%,-1,-3%,45µM*
Cc1ccc(C(C(=O)NC2CCCC2)N(Cc2ccc(F)cc2)C(=O)c2snc(C(N)=O)c2N)o1 (stereo unspecified),14%,?,?,13%,-7%,4%,-12,11%,?
CCOC(=O)COc1ccc(F)cc1C(=O)c1ccn2nc(-c3ccc(C)cc3)cc2n1,13%,14%,19%,6%[11.4 µM],2%,-1%,/,/,/
CCOc1ccc(N2C(=O)c3[nH]nc(-c4ccccc4)c3C2c2ccc(O)c(OC)c2)cc1 (stereo unspecified),-25%[57.1 µM],?,8%,-10%[57.1 µM],-20%,/,0,1%,20µM*
COc1ccc(-c2n[nH]c3c2C(c2ccc(Cl)cc2Cl)NC3=O)cc1 (stereo unspecified),11%,?,9%,-5%,-9%,6%,1,-9%,40µM*
Nc1cc(=O)[nH]c2c1CCC2,14%,/,/,9%[0.0914 µM],/,/,/,/,/
OCC1(CO)COC(C(Cl)(Cl)Cl)OC1,/,/,/,/,/,7%,/,/,/
CC(=O)C1=C(c2ccc(Cl)c(Cl)c2)N(C(C)=O)n2c(C)nnc2S1,-10%[57.1 µM],45µM*,11µM*,5%[57.1 µM],-21%,/,0,314%,40µM*
Cc1nnsc1NC(=O)OCc1ccc(C(C)(C)C)cc1,15%,?,?,-3%,-3%,-19%,3,2%,-3%
CCOC(=O)C(=O)Nc1nccs1,14%,-4%,7%,-1%,-17%,2%,/,/,/
Cc1nn(CCc2nn[nH]n2)c2nc(-c3ccc(C4CCCCC4)cc3)cc(C(F)(F)F)c12,22%[57.1 µM],52µM*,?,89%,-6%,6%,-14,50µM*,40µM*
CCOC(=O)C1=C(c2ccccc2)NC(SCC)=C(C#N)C1c1cccnc1 (stereo unspecified),4%[57.1 µM],?,?,-4%[57.1 µM],-19%,3%,-1,0%,16µM*
SMILES,rTrxR1 inhibitor,mIDH1 inhibitor,GLP1R inv ag,TrxR1 substrate,GLP1R cytotox,GLP1R ag,IDH1 autofl,IDH1 WT,IDH1 R132H conf
COc1ccc(NC(=O)N(C)[C@H]2C[C@H]3c4[nH]c5ccc(-c6ccc(OC)cc6)cc5c4CCN3C(=O)[C@H]2[C@H](C)O)cc1,/,-6%,?,/,?,-4%,/,/,/
Cc1ccc(Cn2c(CCNC(=O)C(C)C)nc3ccccc32)cc1,13%,17%,?,9%,2%,/,/,/,/
CC(=O)c1cccc(N(C(=O)c2ccco2)C(C(=O)NC2CCCC2)c2ccccc2F)c1 (stereo unspecified),-4%,23µM*,?,1%,-9%,9%,-1,4%,11µM*
COc1ccc(NC(=O)CC(C)S(=O)(=O)c2cc3c(cc2C)NC(=O)CO3)cc1OC (stereo unspecified),13%,-12%,-1%,-2%,-3%,/,/,/,/
CN(C)c1nc(N)nc(-c2cccnc2)n1,7%[57.1 µM],3%,47%,5%[57.1 µM],5%,13%,/,/,/
COc1cccc(C2c3c(-c4cc(Cl)c(C)cc4O)n[nH]c3C(=O)N2Cc2cccnc2)c1 (stereo unspecified),17%,?,2%,4%,?,1%,-1,1%,16µM*

# Source: PubChem BioAssay
